Bioassay records from PubChem BioAssay.
Most compounds without a hit are left out; they make up all but 12% or so of the library.
HP1b binding inh: HTS for Inhibitors of HP1-beta Chromodomain Interactions with Methylated Histone Tails | Chromobox protein homolog 1 (Homo sapiens), P83916 | AlphaScreen HP1-beta / biotin-H3K9me3 peptide binding | Potency, µM (highest dose often 114 µM), inactives show at the highest dose activity change, negative = inhibition, usual class: inhibitors | 390,000 tested, 0.56% active; further: potency means the concentration at half of the fitted maximal effect; nearly all actives have a fitted effect of over 70% in size
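HP1-beta protein (50 nM final) preincubated 30 min at room temperature with biotinylated H3(1-18)K9me3 peptide (50 nM) in PBS pH 7.4, 0.01% Tween-20, then compound added for 30 min. AlphaScreen streptavidin donor/nickel chelate acceptor beads (10 ug/mL final), 30 min dark, luminescence read.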
JMJD2A Tudor: qHTS Assay for Inhibitors of JMJD2A-Tudor Domain. Potency, µM (doses to about 114 µM), for the others: at the highest dose activity change, negative = inhibition, actives largely listed as inhibitors. 390,000 tested, 4.4% active. AlphaScreen JMJD2A-Tudor / H3K4me3 peptide binding. AID 504339, 2011; further: potency means the concentration at half of the fitted maximal effect; on the % scale 0 is the no-effect control and ±100 the full control effect; nearly all actives have a fitted effect of over 50% in size
PI5P4K alpha inh: qHTS for Inhibitors of phosphatidylinositol 5-phosphate 4-kinase (PI5P4K) | Phosphatidylinositol 5-phosphate 4-kinase type-2 alpha (Homo sapiens), P48426 | PI5P4Kalpha enzyme, ADP-Glo luminescence, 60 min; hits give low values | max response, % | 330,000 tested, 1.2% active; active means max response of -50% or lower; inconclusive means between -30% and -50%; inactive means -30% or higher; further: value at the top dose of about 77 µM; on the % scale 0 is the no-effect control and ±100 the full control effect
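Reactions run in 0.038 M HEPES pH 7.4, 0.28 mM EGTA, 0.1% CHAPS and 5% DMSO, with PI5P4Kalpha, substrate, compound and 5 microM ATP final, one hour at room temperature. Readout is ADP-Glo luminescence.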
BAZ2B inh: qHTS Assay for Inhibitors of BAZ2B; AID 504333, 2011; 360,000 tested, 4.4% active; Bromodomain adjacent to zinc finger domain protein 2B (Homo sapiens), Q9UIF8; Potency, µM (top dose mostly 114 µM), for the others: top-dose activity change, negative = inhibition, hits mostly inhibitors; AlphaScreen BAZ2B-H3K14Ac peptide displacement; further: potency means the concentration at half of the fitted maximal effect; on the % scale 0 is the no-effect control and ±100 the full control effect; nearly all actives have a fitted effect of over 60% in size
Target sequence (Q9UIF8 whole entry, looked up, the tested form may be a part): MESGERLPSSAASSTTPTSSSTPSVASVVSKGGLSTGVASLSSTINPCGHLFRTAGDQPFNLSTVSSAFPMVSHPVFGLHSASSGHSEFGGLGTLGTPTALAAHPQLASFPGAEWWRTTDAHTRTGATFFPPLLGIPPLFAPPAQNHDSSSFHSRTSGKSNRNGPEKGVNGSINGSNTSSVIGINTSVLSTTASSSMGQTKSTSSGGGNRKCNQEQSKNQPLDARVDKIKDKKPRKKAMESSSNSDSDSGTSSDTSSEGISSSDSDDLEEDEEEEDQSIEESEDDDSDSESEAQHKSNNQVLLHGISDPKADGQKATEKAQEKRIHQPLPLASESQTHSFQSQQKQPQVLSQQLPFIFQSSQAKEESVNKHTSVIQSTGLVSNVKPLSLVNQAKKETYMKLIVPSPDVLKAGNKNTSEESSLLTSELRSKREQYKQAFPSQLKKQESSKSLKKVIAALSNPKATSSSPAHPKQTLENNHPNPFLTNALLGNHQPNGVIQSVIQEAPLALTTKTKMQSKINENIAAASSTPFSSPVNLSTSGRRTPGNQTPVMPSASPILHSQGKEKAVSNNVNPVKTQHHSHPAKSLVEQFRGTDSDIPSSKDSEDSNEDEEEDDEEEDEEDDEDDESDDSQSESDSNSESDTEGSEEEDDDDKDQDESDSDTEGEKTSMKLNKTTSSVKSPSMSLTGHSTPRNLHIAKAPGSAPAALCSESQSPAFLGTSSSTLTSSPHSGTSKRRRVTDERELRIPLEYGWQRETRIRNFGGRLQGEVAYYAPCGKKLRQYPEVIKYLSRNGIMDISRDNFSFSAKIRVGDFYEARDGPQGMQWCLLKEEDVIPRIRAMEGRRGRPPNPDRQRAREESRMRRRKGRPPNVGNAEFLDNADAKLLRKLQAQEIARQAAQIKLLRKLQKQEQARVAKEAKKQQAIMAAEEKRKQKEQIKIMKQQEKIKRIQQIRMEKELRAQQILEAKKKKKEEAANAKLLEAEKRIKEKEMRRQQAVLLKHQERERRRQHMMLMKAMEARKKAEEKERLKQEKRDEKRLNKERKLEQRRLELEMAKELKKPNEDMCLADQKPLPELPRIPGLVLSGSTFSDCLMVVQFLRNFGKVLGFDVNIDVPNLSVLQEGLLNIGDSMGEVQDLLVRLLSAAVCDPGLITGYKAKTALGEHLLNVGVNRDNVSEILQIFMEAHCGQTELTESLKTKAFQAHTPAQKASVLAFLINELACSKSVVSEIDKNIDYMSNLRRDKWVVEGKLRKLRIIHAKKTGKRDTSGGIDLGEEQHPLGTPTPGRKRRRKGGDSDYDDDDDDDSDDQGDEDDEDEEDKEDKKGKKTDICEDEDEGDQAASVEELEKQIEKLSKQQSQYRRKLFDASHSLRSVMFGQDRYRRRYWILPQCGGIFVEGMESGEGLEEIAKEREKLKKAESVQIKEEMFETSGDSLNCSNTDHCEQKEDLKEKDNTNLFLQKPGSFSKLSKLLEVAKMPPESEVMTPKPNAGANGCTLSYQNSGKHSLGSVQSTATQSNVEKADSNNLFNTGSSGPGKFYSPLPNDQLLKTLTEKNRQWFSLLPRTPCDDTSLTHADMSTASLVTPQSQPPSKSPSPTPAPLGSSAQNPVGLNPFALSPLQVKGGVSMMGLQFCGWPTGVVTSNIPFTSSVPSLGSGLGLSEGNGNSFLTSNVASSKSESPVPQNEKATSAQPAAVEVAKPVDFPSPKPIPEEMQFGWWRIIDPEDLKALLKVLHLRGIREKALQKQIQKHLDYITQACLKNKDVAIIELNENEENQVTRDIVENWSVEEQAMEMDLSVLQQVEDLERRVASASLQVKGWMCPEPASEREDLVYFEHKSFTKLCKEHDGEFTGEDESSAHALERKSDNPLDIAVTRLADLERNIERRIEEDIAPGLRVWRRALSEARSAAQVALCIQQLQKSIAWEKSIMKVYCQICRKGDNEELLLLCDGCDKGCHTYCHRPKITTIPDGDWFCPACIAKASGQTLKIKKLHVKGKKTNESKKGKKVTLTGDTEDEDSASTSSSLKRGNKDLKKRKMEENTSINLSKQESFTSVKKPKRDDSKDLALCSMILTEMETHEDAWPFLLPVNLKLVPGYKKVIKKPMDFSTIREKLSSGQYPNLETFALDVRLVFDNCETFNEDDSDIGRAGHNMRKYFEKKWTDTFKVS
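AlphaScreen displacement of biotin-H3(5-23)K14Ac peptide (50 nM final) from BAZ2B (50 nM final) in PBS pH 7.4, 0.01% Tween-20; complex preformed 30 min RT, then compounds (top 110 uM) 30 min RT, beads 20 min dark.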
G9a block: qHTS Assay for Inhibitors of Histone Lysine Methyltransferase G9a | G9a H3K9 monomethylation, AlphaScreen, 2 h | Potency, µM (top dose mostly 102 µM), inactives show at the highest dose activity, negative = inhibition, usual class: inhibitors | 350,000 tested, 8.8% active | AID 504332, 2011; further: potency means the concentration at half of the fitted maximal effect; on the % scale 0 is the no-effect control and ±100 the full control effect; nearly all actives have a fitted effect of over 75% in size
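Using a bead-based AlphaScreen, monomethylated H3K9 product from 2 h room-temperature reactions (G9a 20 nM, peptide 500 nM, SAM 20 uM) was detected with 0.5 ug/mL rabbit anti-H3K9me1 antibody.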
PLK1 PBD block: qHTS for Inhibitors of PLK1-PDB (polo-like kinase 1 - polo-box domain): Primary Screen. AID 720504, 2013. Potency, µM, without a hit: max response, negative = inhibition, actives largely listed as inhibitors. Plk1 PBD binding of FITC phosphopeptide, fluorescence polarization. Serine/threonine-protein kinase PLK1 (Homo sapiens), P53350. 360,000 tested, 2.8% active; further: potency means the concentration at half of the fitted maximal effect; series mostly up to about 57 µM; on the % scale 0 is the no-effect control and ±100 the full control effect; nearly all actives have a fitted effect of over 65% in size
* = called active by the depositor; ? = inconclusive; · = not tested or not shown; [ ] = dose if it differs, or a comment. Unless noted, the call rests on the fitted dose curve; in most records, active means well fitted curve in the direction sought with a large enough effect; inconclusive means small, poorly fitted or top-dose-only effect, or another doubt; inactive means no such curve, though single readings can be large; an effect the other way counts as inactive or inconclusive.

SMILES	HP1b binding inh	JMJD2A Tudor	PI5P4K alpha inh	BAZ2B inh	G9a block	PLK1 PBD block
Cc1cccc(NC(=S)NCCO)c1C	31%	-3%	-3	2%	15%[59 µM]	-1%
CCNC(=O)Nc1cc(S(=O)(=O)N2CCOCC2)ccc1N1CCCCC1	·	·	7	·	·	-1%
CCc1ccccc1N(CC(=O)NC1CCCCC1)C(=O)CCCC(=O)Nc1ccccn1	32%	13%	-8	-18%	26%	2%
C=CCn1c(SCc2ccc(C#N)cc2)nnc1-c1cccc(OC)c1	13%	2%	2	-2%	1%	-8%
CC(=O)c1ccc(N2CCN(S(=O)(=O)c3ccc4c(c3)NC(=O)CC(=O)N4)CC2)cc1	-6%	16µM*	-26	-23%	24%	27µM*
CC(=O)Oc1ccc2nc(-c3ccco3)oc(=O)c2c1	21%	28µM*	?	-24%	-38%[59 µM]	27µM*
Fc1ccc(N/N=C/c2ccc(N3CCOCC3)cc2)c(F)c1	?	?	-5	?	10µM*	-23%
Cn1c(-c2ccccc2)cnc1NCc1cc(Cl)ccc1O	?	35µM*	-4	56µM*	·	-5%
CN(C)c1ncnc2c1ncn2[C@H]1CN(C2CCCC2)C[C@@H](CO)O1	·	·	-9	·	·	-8%
CN(C(=S)Nc1ccccc1)c1ccccc1	2%	21%	11	-20%	-10%	-6%
Cc1ncc(CO)c2c1Oc1nc(-c3ccc(Cl)cc3)nc(SCC(=O)N3CCCCC3)c1C2	26%	-15%	·	?	?	·
COc1ccc(C(=O)N2CC(=O)Nc3ccc(F)cc3C2c2ccc(F)cc2)c(OC)c1 (stereo not drawn)	24%	-6%	·	-9%	-1%[59 µM]	·
O=c1c(Cl)c(N2CCCCC2)cnn1-c1nc2ccccc2[nH]1	32%	-14%	-7	?	47%[0.501 µM]	-1%
Cn1c2c(c(=O)n(C)c1=O)C(c1cccc(O)c1)CC(=O)N2 (stereo not drawn)	5%	-16%	·	-2%	10%[59 µM]	·
O=C(NNC(=O)c1ccccc1[N+](=O)[O-])c1ccccc1[N+](=O)[O-]	-2%	-19%	-10	0%	10µM*	27µM*
COc1cc(C2C(C(=O)Nc3ccccc3C)=C(C)Nc3ncnn32)ccc1OCC(N)=O (stereo not drawn)	9%[57 µM]	-8%	·	4%	4%[59 µM]	·
Cc1ccc(NC(=O)CSc2nnc3ccc4ccccc4n23)cc1	73%	?	·	32%	-6%[59 µM]	·
O=C(/C=C/Nc1ccc(F)cc1F)c1cccs1	21%	-19%	-3	-1%	14µM*	0%
CCn1c(C)[n+](CC)c2ccc(S(=O)(=O)N(C)C)cc21	24%	0%	-19	?	45µM*	-18%
Cc1ccc(S(=O)(=O)Nc2nc3n(n2)C(c2ccc(F)cc2)C=C(c2ccccc2)N3)cc1 (stereo not drawn)	31%	-7%	·	-15%	?	·
COCC(=O)N1CCC2(CCCN(C(=O)Nc3cccc(F)c3)C2)CC1	·	·	·	·	10%[12.7 µM]	·
CCOc1ccccc1C(=O)Nc1ccccc1C(N)=O	18%	-12%	·	13%	-31%[12.7 µM]	-14%
O=C(O)CCCC(=O)Nc1ccc(OCc2nc3ccccc3s2)cc1	?	?	-25	?	3.2µM*	4.2µM*
O=c1c(O)c(-c2ccc(O)cc2)oc2cc(O)cc(O)c12	-4%	?	-73*	·	-2%[21.5 µM]	-9%
COc1ccccc1N1CCN(/N=C/c2ccc(OC)c(OC)c2OC)CC1	-2%	?	1	32µM*	35µM*	-8%
SMILES	HP1b binding inh	JMJD2A Tudor	PI5P4K alpha inh	BAZ2B inh	G9a block	PLK1 PBD block
COc1ccc(C2/C=C\CN(CC(C)C)C(C)C(=O)N2Cc2ccc(F)cc2)cc1 (stereo not drawn)	44%	-8%	·	·	·	·
COc1cc(OC)cc(C(=O)NCC(=O)OCC(=O)N2CCc3ccccc32)c1	19%	?	?	3%	7%	27µM*
COc1cc(CNC2CCCC2)cc(OC)c1OC	15%	-14%	·	3%	-1%[12.7 µM]	-4%
CCOC(=O)c1cc(-c2ccccc2)n(CCC(=O)N2CCN(c3ccc(OC)cc3)CC2)c1C	?	?	3	25µM*	?	-4%
Clc1cccc(-c2nnc(SC/C=C/c3ccccc3)n2Cc2ccco2)c1	43%	-8%	·	4%	-29%[59 µM]	-11%
Cc1cccc(Nc2nc(N)nc(CN3CCN(c4ccc(F)cc4)CC3)n2)c1	-2%	56µM*	5	-91%	45µM*	2%
COC(=O)c1c(NC(=O)c2cc3ccccc3c(=O)o2)sc2c1CCCC2	39%	2%	·	-1%	9%[59 µM]	·
CCOc1ccccc1N1CCN(C(=O)c2ccc3c(c2)OCO3)CC1	16%	-12%	-3	-10%	20%	-10%
COc1ccc(S(=O)(=O)Nc2cc(Sc3ncn[nH]3)c(O)c3ccccc23)cc1	?	5.6µM*	·	45µM*	1.6µM*	·
CCCCNC(=S)NNC(=O)C1=NN(c2cc(C)ccc2C)C(=O)CC1	53%	-15%	4	2%	?	-22%
COc1cc(/C=C2\CCCc3c2nc2ccccc2c3C(=O)O)cc(OC)c1O	2%	?	-12	-16%	·	27µM*
CCOC(=O)COn1c(=O)c(-c2ccc(OC)c(OC)c2)[n+]([O-])c2ccccc21	·	·	·	-1%	22µM*	·
CN(C(=S)Nc1ccc(SC(F)F)cc1)c1ccc(O)cc1	71µM*	?	1	?	1.4µM*	?
CCN1CCN(C(=S)NCCc2ccccc2)CC1	?	3.2µM*	·	79µM*	?	-7%
CCCCCC(=O)N1C[C@@H](O)[C@H](n2cc(COC(=O)c3ccccc3)nn2)C[C@@H]1c1ccccc1	·	·	-4	·	·	-8%
O=C(CSc1ccc(Cl)cc1)NC(=O)NCc1ccco1	39%	-1%	-27	?	-33%	3µM*
CCOc1c(Br)cc(/C=C2\N=C(C)OC2=O)cc1Br	24%	-22%	-16	-1%	3%	-24%
O=S(=O)(Nc1ccc(-c2ccc3nncn3n2)cc1)c1cccs1	-8%	-15%	-13	-1%	2%	0%
